Source: PubChem BioAssay AID743395 (Broad Institute, 2014)
Screen size: about 1,200 compounds; about 480 (40%) were called active. No rule for the calls is given here. So high a share suggests a set chosen from earlier hits. Not all results are given here. Results with a measured potency or affinity are listed apart.

Assay: viability loss in human hepatoma cells – cell-based, CellTiter-Glo luminescence, cherry-pick, set 2, cytotoxicity control, dose response (AID 743395)
Details: HepG2 viability, CellTiter-Glo ATP luminescence, 72 h; series mostly up to 26 µM

Compound | outcome
CCN(C(=O)COC(=O)/C=C/c1c(C)nn(-c2ccccc2)c1C)c1c(N)n(Cc2ccccc2)c(=O)[nH]c1=O | inactive
CN(Cc1ccco1)c1ncnc2ccc(-c3ccc4c(ccn4C)c3)cc12 | inactive
COc1ccccc1C(=O)Nc1ccc2c(c1)nc(CCNC(=O)c1ccco1)n2C | inactive
CC1(C)Cc2c(c(-c3ccco3)nc3sc4c(NCCN5CCOCC5)ncnc4c23)CO1 | inactive
O=C(c1cccc(S(=O)(=O)N2CCOCC2)c1)N1CCCC(C(F)(F)F)C1 (stereo not drawn) | inactive
CN(CCOc1ccc(Cl)cc1)C(=O)c1cccc(S(=O)(=O)N2CCN(c3ccccc3)CC2)c1 | inactive
CCN(CC)S(=O)(=O)c1ccc(NC(=O)C2CC(=O)N(c3ccc4c(c3)OCCO4)C2)cc1 (stereo not drawn) | inactive
Cc1cc(C(=O)N/N=C/c2ccc3c(c2)OCO3)c2ccccc2n1 | inactive
Cn1cc(C(=O)OCC2CCN(CCNS(C)(=O)=O)CC2)c2ccccc21 | inactive
CCOc1ccc(NC(=O)c2ccccc2NC(=O)CNC2CCCC(C)C2C)cc1 (stereo not drawn) | inactive
COc1cc(C(=O)Nc2ccc(C)cc2)c2ccccc2n1 | inactive
COc1ccc(OCC(=O)N/N=C/C=C/c2ccccc2)cc1 | inactive
COc1ccc2[nH]c(C(=O)N/N=C/c3ccc(OC)c(O)c3)cc2c1 | inactive
CC(C)C[C@@H](COCc1ccc(C(F)(F)F)cc1)N1CCN(C(=O)c2ccc(C(F)(F)F)cc2)CCC1=O | inactive
CN(CC(=O)NCCc1ccc(S(N)(=O)=O)cc1)CC(=O)Nc1ccc(Cl)c(C(F)(F)F)c1 | inactive
Nc1c2c(nc3ccccc13)CCCC2 | inactive
CCOC(=O)C1CCCN(c2nc3ccccc3nc2NS(=O)(=O)c2ccc(C)cc2)C1 (stereo not drawn) | inactive
CCOC1=C2CN(S(=O)(=O)c3ccc(C)cc3)CC[C@@H]2N(S(=O)(=O)c2ccc(C)cc2)[C@H](c2ccccc2)C1 | inactive
C[C@H]1C[C@H]2[C@@H]3CCC4=CC(=O)C=C[C@]4(C)[C@@]3(F)[C@@H](O)C[C@]2(C)[C@@]1(O)C(=O)CO | inactive
Cc1ccc(-c2ccc3c(c2)O[C@H](CN(C)C(=O)Nc2ccc(F)cc2)[C@@H](C)CN([C@@H](C)CO)S3(=O)=O)cc1 | inactive
Cc1ccc(-c2ccc3c(c2)O[C@@H](CN(C)C(=O)Nc2ccc(F)cc2)[C@@H](C)CN([C@H](C)CO)S3(=O)=O)cc1 | inactive
Cc1ccc(-c2ccc3c(c2)O[C@@H](CN(C)C(=O)Nc2ccc(F)cc2)[C@@H](C)CN([C@@H](C)CO)S3(=O)=O)cc1 | inactive

Compound | outcome
C[C@@H]1CN([C@H](C)CO)S(=O)(=O)c2ccc(-c3ccc(C#N)cc3)cc2O[C@H]1CN(C)Cc1ccccn1 | inactive
Cc1ccc(-c2ccc3c(c2)O[C@H](CN(C)C(=O)Nc2ccc(C(F)(F)F)cc2)[C@@H](C)CN([C@@H](C)CO)S3(=O)=O)cc1 | inactive
C[C@H]1CN([C@@H](C)CO)S(=O)(=O)c2ccc(C3=CCCCC3)cc2O[C@@H]1CN(C)C(=O)Cc1ccncc1 | inactive
C[C@@H]1CN([C@H](C)CO)S(=O)(=O)c2ccc(-c3ccc(C#N)cc3)cc2O[C@H]1CN(C)Cc1cccc(F)c1 | inactive
COc1cccc(S(=O)(=O)N(C)C[C@@H]2Oc3cc(C4=CCCC4)ccc3S(=O)(=O)N([C@@H](C)CO)C[C@H]2C)c1 | inactive
CC(=O)c1c(C)[nH]c(C(=O)OCc2nnc(-c3ccc([N+](=O)[O-])cc3)o2)c1C | inactive
C[C@@H]1CN([C@@H](C)CO)S(=O)(=O)c2ccc(-c3ccc(C#N)cc3)cc2O[C@H]1CN(C)Cc1cccc(F)c1 | inactive
C[C@@H]1CN([C@@H](C)CO)S(=O)(=O)c2ccc(C#Cc3ccc(F)cc3)cc2O[C@H]1CN(C)C(=O)c1ccccn1 | inactive
Cc1ccc(-c2ccc3c(c2)O[C@H](CN(C)C(=O)Nc2ccc(C(F)(F)F)cc2)[C@H](C)CN([C@@H](C)CO)S3(=O)=O)cc1 | inactive
C[C@@H]1CN([C@H](C)CO)S(=O)(=O)c2ccc(C#CC3CC3)cc2O[C@H]1CN(C)Cc1ccccn1 | inactive
CO[C@@H](CN(C)S(=O)(=O)c1ccc(C)cc1)[C@H](C)CN([C@@H](C)CO)S(=O)(=O)c1cccc(Cl)c1 | inactive
O=C(Cc1ccccn1)NCC[C@@H]1CC[C@H](NC(=O)Nc2ccc(C(F)(F)F)cc2)[C@@H](CO)O1 | inactive
O=C(O)c1ccccc1-c1nc(-c2ccccc2)c(-c2ccccc2)[nH]1 | inactive
O=C(NCc1ccccc1)C(c1ccc(-c2ccccc2)cc1)n1c(=O)c(-c2cc3ccccc3[nH]2)nc2ccccc21 (stereo not drawn) | inactive
COc1cc2c(cc1OC)C(c1cccs1)N(C(=O)c1cccnc1)CC2 (stereo not drawn) | inactive
Cc1cc(C(=O)CN2CCN(CC(=O)Nc3ccc(F)cc3)CC2)c(C)n1C1CC1 | inactive
CCCOc1ccc(C(=O)CCCC(=O)c2ccc(OCCC)cc2)cc1 | inactive
CCOc1ccc(C(=O)NCC(=O)N2CCN(Cc3ccccc3)CC2)cc1 | inactive
CN1/C(=C\C=C2/SC(=S)N(CC(=O)O)C2=O)C(C)(C)c2ccccc21 | inactive
C=CCN(CC=C)C(=S)Nc1ccc(OC)c(OC)c1 | inactive
CCOc1ccc(C(=O)NNC(=O)CCNC(=O)c2ccc(Br)cc2)cc1OC | inactive
Cc1ccc(CNC(=O)COC(=O)c2ccc(S(=O)(=O)N(C)C)cc2)cc1 | inactive

Compound | outcome
Cc1nnc(NC(=O)CSc2nccn2-c2cccc(C)c2C)s1 | inactive
Cc1cc(Br)c(NC(=O)C(C)Sc2nnnn2C)c(Br)c1 (stereo not drawn) | inactive
NS(=O)(=O)c1ccc(NNC(=O)c2ccc(Br)o2)c([N+](=O)[O-])c1 | inactive
CC(C)NC(=O)c1ccc(COc2cccc3ccccc23)o1 | inactive
Cc1cc(C(=O)NNC(=O)c2ccc(Cl)c(S(N)(=O)=O)c2)c(C)o1 | inactive
Cc1ccc(S(=O)(=O)N2CCOCC2)cc1NC(=O)CSc1n[nH]c(N)n1 | inactive
O=C(Nc1ccccc1F)N1C[C@H]2[C@@H](c3ccccc31)[C@@H](CO)N2C(=O)c1ccccn1 | inactive
COc1ccccc1NS(=O)(=O)c1cc(N=N/C(C(=O)Nc2ccc(Cl)cc2)=C(/C)O)ccc1C | inactive
COc1ccccc1NS(=O)(=O)c1cc(C(=O)N2CCCCCC2)ccc1C | inactive
Cc1ccc(C(=O)NNC(=O)c2ccc(S(=O)(=O)N3CCCCC3)cc2)cc1 | inactive
O=C(NC(=S)Nc1ccc(-c2ccccc2)cc1)c1ccccc1 | inactive
CNC(=O)C1CC(=O)N(c2ccc(OCC(=O)Nc3ccccc3)cc2)C1 (stereo not drawn) | inactive
COc1ccccc1N1CC(C(=O)Nc2ccc(S(=O)(=O)N3CCCC3)cc2)CC1=O (stereo not drawn) | inactive
COc1ccc(C2=NOC(C(=O)NCc3ccccc3)C2)cc1 (stereo not drawn) | inactive
COc1ccc(Cc2nnc(NC(=O)c3ccc(F)cc3)s2)cc1OC | inactive
COc1ccc2c(c1)c(CC(=O)OCC(=O)O)c(C)n2C(=O)c1ccc(Cl)cc1 | inactive
Cc1ccc(S(=O)(=O)N2CCN(C(=O)COC(=O)/C=C/c3ccc(Cl)cc3)CC2)c(C)c1 | inactive
N#Cc1ncn(C2OC(CO)C(O)C2O)c1N (stereo not drawn) | inactive
Cc1cc(Cl)cc(C)c1OCCn1ccnc1 | inactive
Cc1ccc(NC(=O)COC(=O)CCC2CCCC2)c(Br)c1 | inactive
COc1ccc2c3c([nH]c2c1)[C@@H](CO)N(S(=O)(=O)c1cn(C)cn1)CC31CCN(CC2CCCCC2)CC1 | inactive
CCCC(=O)Nc1ccc2c(c1)C(=O)N(C)C[C@@H](OC)[C@H](C)CN(C(=O)CN1CCOCC1)[C@H](C)CO2 | inactive

Compound | outcome
Cc1ccc(/C=N/NC(=O)C2COc3ccccc3O2)s1 (stereo not drawn) | inactive
NS(=O)(=O)c1ccc(Cl)c(S(N)(=O)=O)c1 | inactive
CCN(CC)c1ccc(/C=C(/C#N)c2nc3ccc(C)cc3[nH]2)c(OC(C)C)c1 | inactive
Cc1cc(C)c(C(=O)NC2CCCc3c2cnn3-c2cccc(C)c2C)o1 (stereo not drawn) | inactive
CCNC(=S)NNC(=O)CC(C)C | inactive
CC(=O)NC(=S)Nc1ccc(NC(=S)NC(=O)/C=C/c2ccco2)cc1 | inactive
O=C(/C=C/c1ccco1)NC(=S)Nc1nc(-c2ccc3ccccc3c2)cs1 | inactive
CN(C(=O)c1ccccc1C(=O)OCC(=O)Nc1ccc(S(N)(=O)=O)cc1)c1ccccc1 | inactive
CCCCc1nc(Cl)c(CO)n1Cc1ccc(-c2ccccc2-c2nn[nH]n2)cc1 | inactive
COc1cc(NC(=O)COC(=O)c2n[nH]c3ccccc23)c(C)cc1[N+](=O)[O-] | inactive
COCCSc1ccccc1C(=O)Nc1cc([N+](=O)[O-])ccc1OC | inactive
C=CCn1c(SCC(=O)N(C)C2CCS(=O)(=O)C2)nc2ccccc2c1=O (stereo not drawn) | inactive
COC(=O)c1cc2c(=O)c3ccccc3oc2nc1/C=C/N(C)C | inactive
O=C(Cc1ccccn1)NCC[C@@H]1CC[C@H](NC(=O)Nc2ccc(C(F)(F)F)cc2)[C@H](CO)O1 | inactive
CCOC(=O)C1=CN(Cc2ccco2)S(=O)(=O)NC1c1ccc(C(F)(F)F)cc1 (stereo not drawn) | inactive
Cc1cc(C(=O)CN2C(=O)C(=O)N(Cc3ccccc3)C2=O)c(C)n1Cc1ccccc1 | inactive
CC(C)[N+]1(C)[C@@H]2CC[C@@H]1CC(OC(=O)C(CO)c1ccccc1)C2 (stereo partly drawn) | inactive
Cc1noc(C)c1NC(=O)N(C)C[C@H]1Oc2cc(C#CCC3CCCC3)ccc2S(=O)(=O)N([C@@H](C)CO)C[C@@H]1C | inactive
CCC1(C)Cc2ccccc2-c2nc[nH]c(=O)c21 (stereo not drawn) | inactive
O=S(=O)(c1ccc(OCc2ccc(Br)cc2)cc1)N1CCOCC1 | inactive
COc1cc(C(c2sc3nc(C)nn3c2O)N2CCN(c3ccccc3)CC2)cc(OC)c1OC (stereo not drawn) | inactive
Cn1nnnc1N=N/C(=N/Nc1ccccc1)c1ccccc1 | inactive
